# Measurements: PubChem BioAssay AID743398 (Broad Institute, 2014)
# Screen size: about 300,000 compounds; about 3,600 (1.2%) were called active. No stated cut-off is given here; in the data, active means activation above about 30% (passing the limit was not always enough); inconclusive means no clear call, values can overlap the other calls. The entries come from a sample that favours actives as a whole.
# Experiment: Wnt/beta-catenin pathway activators, primary screen, cell-based, plate reader, single point (AID 743398);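 further: 0% = neutral control wells and 100% = positive control wells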
# Conditions: Wnt/beta-catenin reporter cell assay, activator, at 9.35 µM, stronger effect = higher value
row,SMILES,activation
1,CCOc1ccc2nc(N3CCCN(C(=O)Nc4ccccc4C)CC3)c(C#N)cc2c1,-1.99% (inactive)
2,CCCCN1Cc2c(nc3cc(-c4ccccc4)[nH]n3c2=O)C1=O,0.267% (inactive)
3,CCOC(=O)N(C)c1c(CC)nc2c(OCc3ccccc3C(=O)OC)cccn12,4.08% (inactive)
4,CC12CCC(=O)C=C1CCC1C2C(O)CC2(C)C1CCC2(O)C(O)CO (stereo not given),3.61% (inactive)
5,COc1ccc(C2OC(CCc3ccccc3)Cc3[nH]c(=S)[nH]c(=O)c32)cc1 (stereo not given),-4.52% (inactive)
6,Cc1ccc(Cc2nc(-c3cccc(C)c3)no2)cc1,16.6% (inactive)
7,C=CCNC(=O)c1ccc2c3n(nc2c1)-c1ccc(C)cc1CO3,38.9% (active)
8,COc1cccc(CNc2nc3cc(-c4csc5ccccc45)sc3c(=O)n2C)c1,-2.71% (inactive)
9,CN(c1ccccc1)S(=O)(=O)c1ccc(Cl)c(C(=O)NCCc2c[nH]c3ccccc23)c1,-0.321% (inactive)
10,CC(=O)c1ccc(-c2cnc3c(NC=O)cc(-c4cccc(NS(C)(=O)=O)c4)cn23)cc1,1.57% (inactive)
11,Cc1ccc2c(c1)N(CC(=O)NCC1CCCO1)C(=O)CO2 (stereo not given),6.02% (inactive)
12,COC(=O)C(C(=O)OC)c1ccccc1NS(=O)(=O)c1cccc2ccccc12,-4.59% (inactive)
13,CC(=O)Nc1ccc(C(=O)NNC(=O)CCCCC(=O)NNC(=O)c2ccc(NC(C)=O)cc2)cc1,1.15% (inactive)
14,COc1ccc(Sc2ccc(NC(=O)c3cccc(Cl)c3)cc2C#N)cc1,-0.516% (inactive)
15,COc1ccc(-c2ccc3c(n2)CCCN3S(=O)(=O)c2ccc(C)cc2)cc1,-3.98% (inactive)
16,O=C(CCCN1C(=O)C(c2ccccc2)Oc2cccnc21)Nc1ccccc1Br (stereo not given),-1.84% (inactive)
17,COc1ccc(-c2ccccc2C2Cc3nnccc3CN2C(=O)Nc2ccccc2)cc1 (stereo not given),-2.13% (inactive)
18,Cc1ccc(Cc2c(-c3ccc(Cl)cc3)nc3c4ccccc4ccn23)cc1,-0.0465% (inactive)
19,Cc1ccccc1C(=O)N[C@H](C(=O)N1CCC[C@H]1C(=O)NCc1ccccc1)C(C)C,-3.2% (inactive)
20,CCc1ccccc1NC(=O)CSc1nnc([C@@H](NC(=O)OC(C)(C)C)C(C)CC)o1 (stereo not given in full),31.4% (active)
21,O=C(Nc1ccc2c(c1)OCCO2)C1CCCC1,-15.2% (inactive)
22,CCCn1c(N)c(C(=O)CSc2nnc(-c3cccnc3)n2-c2ccc(C)cc2C)c(=O)[nH]c1=O,-2.6% (inactive)
23,Cc1cccc(OCCC(=O)Nc2ccccc2C(N)=O)c1,1.98% (inactive)
24,O=C(NNC(=O)C1CCCC1)c1ccc(F)cc1,-1.64% (inactive)
25,O=C(Nc1nc2ccc([N+](=O)[O-])cc2s1)c1ccncc1,34.4% (active)
26,CC(C)(C)S(=O)N1Cc2cc(C(=O)NCCCN3CCOCC3)nc(-c3cccc(-c4cc5ccccc5o4)c3)c2[C@H]1CCO (stereo not given in full),-3.72% (inactive)
27,O=S(=O)(NCc1ccccn1)c1ccc(Br)s1,-6.83% (inactive)
28,COC(=O)c1ccc2nc(-c3ccc(OC)c(OC)c3)c(Cc3ccccc3)n2c1,-2.38% (inactive)

row,SMILES,activation
1,Oc1ccc(-n2nnnc2SCc2c(F)cccc2Cl)cc1,-2.71% (inactive)
2,CCOC(=O)C1CCCN(C(=O)c2cc(-c3cccs3)oc2C)CC1 (stereo not given),-1.53% (inactive)
3,COc1cc(Cl)ccc1OCc1cc(C(=O)N2CC[C@@H]3CCCC[C@H]3C2)no1,18.3% (inactive)
4,COc1cc2ccccc2cc1C(=O)Nc1ccccc1C,38.1% (active)
5,O=[N+]([O-])c1ccc(CN2CC(N3CCC(c4ccccc4)CC3)CS2(=O)=O)cc1 (stereo not given),-1.72% (inactive)
6,Cc1cc(C(=O)COc2ccc(Br)cc2F)c(C)n1C1CC1,35.3% (active)
7,Cn1c(=NC(=O)c2ccco2)sc2cccc(F)c21,61.6% (active)
8,COc1ccc(OCCC(=O)c2ccc(OC)cc2)cc1,-1.86% (inactive)
9,COC(=O)C1=C(C(=O)OC)C2C=C(C(C)C)C1C(=O)C2(C)O (stereo not given),-3.31% (inactive)
10,CCOc1ccc2nc(NC(=O)c3cc([N+](=O)[O-])ccc3N3CCOCC3)sc2c1,-0.111% (inactive)
11,Cn1c(-c2ccc(C(F)(F)F)cc2)cc2onc(-c3ccccc3)c2c1=O,23.3% (inactive)
12,COc1cccc(NC(=O)CN(C)C(=O)CSC(=S)N2CCCC2)c1,0.702% (inactive)
13,CCCn1c(CCNc2nc(-c3ccc(OC)cc3)cs2)nc2ccccc21,1.69% (inactive)
14,CCOC(=O)C1=CC[C@@H](c2ccncc2)N(S(=O)(=O)c2ccc(C)cc2)C1,-0.651% (inactive)
15,Cc1cccc(C)c1NC(=O)CNC(=O)c1ccc2c(c1)OCCO2,13.2% (inactive)
16,Cc1nc(NC(=O)c2ccc3c(c2)OCCO3)ccc1Br,48.4% (active)
17,COc1ccc(OC)c(NC(=O)C2CCCN2S(=O)(=O)c2ccc3c(c2)CC(C)N3C(C)=O)c1 (stereo not given),-5.88% (inactive)
18,COc1cccc(OCc2cc(C(=O)N3CCN(C(=O)c4ccco4)CC3)no2)c1,31.4% (active)
19,COCCNC(=S)N(C)[C@H]1C[C@H]2c3[nH]c4ccccc4c3CCN2C[C@H]1[C@H](C)O,-0.111% (inactive)
20,CC(C)C[C@H](NC(=O)C1CCC(CNC(=O)[C@@H]2CCCN2C(=O)OC(C)(C)C)CC1)C(=O)O (stereo not given in full),1.33% (inactive)
21,Fc1ccccc1-c1cc2cc3c(cc2cn1)OCO3,40.7% (active)
22,CSCCNC(=O)c1ccc2nc(Cc3ccccc3F)oc2c1,42.9% (active)
23,Cc1cccnc1CC(C)NC(=O)c1cc(COc2cncc(Cl)c2)on1 (stereo not given),7.75% (inactive)
24,COc1ccc(NC(=O)C(c2ccncc2)n2c(=O)c(-c3cc4ccccc4[nH]3)nc3ccccc32)cc1 (stereo not given),16.9% (inactive)
25,CO[C@@H]1CN(C)C(=O)c2cc(NC(=O)Nc3cc(F)ccc3F)ccc2OC[C@H](C)N(C(=O)c2ccccn2)C[C@@H]1C,-7.29% (inactive)
26,COc1ccc(-c2[nH]ncc2CN(C)Cc2cc(C)[nH]n2)c(F)c1,-0.792% (inactive)
27,Cc1ccc(C(=O)CSc2ccccc2C(=O)O)cc1,31.9% (active)
